ZTA counter: counter-screen for EBNA-1 inhibitors: inhibitors of Epstein-Barr virus ZTA | P03206 | ZTA-DNA binding, fluorescence polarization | inhibition, % at 11 µM | 0.15% of 320,000 active; in the data active = inhibition above about 33%
Rpn11 block: blocks the human proteasome subunit Rpn11; human 26S proteasome, Ub4-pepOG fluorescence polarization; 20S core pre-blocked with epoxomicin; inhibition, % at 20 µM; O00487; 0.59% of 360,000 active;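 active = inhibition at 20 µM, scaled to each plate's controls, above about 33%, limit read from the data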
NR3A LBD binder: modulators (binders) of human NR3A ligand-binding domain; AID 1259313; NR3A LBD differential scanning fluorimetry, Tm shift; 0% = protein alone, 100% = glycine-bound protein; Tm shift relative to glycine control, % at 25 µM; 2.5% of 340,000 active;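 active = melting temperature shift of at least 10% of the positive control shift, at one fixed dose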
dFosB activator: mouse delta FosB homodimer activation; activation, % at 25 µM; 0.99% of 340,000 active; purified delta FosB, TAMRA-CDK5 oligo fluorescence polarization; percent of positive-control signal above neutral wells; P13346;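 active = mean activation above about 17%, with every replicate also reaching it, limit read from the data, passing the limit was not always enough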
Target sequence (P13346 whole entry, looked up): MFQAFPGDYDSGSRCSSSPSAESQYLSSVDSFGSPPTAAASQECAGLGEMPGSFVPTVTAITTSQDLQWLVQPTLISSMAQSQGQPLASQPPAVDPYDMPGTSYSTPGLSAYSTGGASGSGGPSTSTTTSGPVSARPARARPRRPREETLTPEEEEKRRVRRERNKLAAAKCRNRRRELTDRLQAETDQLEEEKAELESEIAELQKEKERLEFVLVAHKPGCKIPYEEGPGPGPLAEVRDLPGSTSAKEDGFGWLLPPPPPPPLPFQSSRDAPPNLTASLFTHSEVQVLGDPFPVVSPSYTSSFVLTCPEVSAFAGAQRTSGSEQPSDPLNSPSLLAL
EBNA-1 inh: blocks EBNA-1 binding to DNA. 0.34% of 300,000 active. EBNA-1 DNA binding, fluorescence polarization. inhibition, % at 14.8 µM; in the data active = inhibition above about 28%
TPT1 inh: inhibitors of Candida albicans tRNA 2'-phosphotransferase TPT1; recombinant caTPT1, FP RNA substrate dephosphorylation; 0.81% of 300,000 active; AID 1962; inhibition, % at 5 µM;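 active = inhibition above the mean of all tested compounds plus 3 SD, set per screening campaign, cut at about 24% in these data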
Hits are given with their value. In the library only some 4.5% were active in any assay of this set; here they are far more common.

What do the screens show for `CC(C)CS(=O)(=O)C1=NSC2=NC(=O)/C(=C\c3ccc(OC(=O)c4ccco4)cc3)C(=N)N21`?
ZTA counter: inactive; Rpn11 block: inactive; NR3A LBD binder: inactive; dFosB activator: inactive; EBNA-1 inh: inactive; TPT1 inh: inactive

What do the screens show for `CCn1c(SCC(=O)N/N=C(\C)c2ccncc2)nnc1-c1ccc(C)cc1`?
ZTA counter: inactive; Rpn11 block: inactive; NR3A LBD binder: inactive; EBNA-1 inh: inactive; TPT1 inh: inactive

What do the screens show for `CNS(=O)(=O)c1cccc(C(=O)OCC(=O)c2ccc[nH]2)c1`?
ZTA counter: inactive; Rpn11 block: inactive; NR3A LBD binder: 39.0; dFosB activator: inactive

How did CSc1ncccc1C(=O)NCCc1ccccc1F do in these assays?
ZTA counter: inactive; Rpn11 block: inactive; NR3A LBD binder: inactive; dFosB activator: inactive; EBNA-1 inh: inactive; TPT1 inh: inactive

Results for COc1cc2ncc(S(=O)(=O)c3ccccc3)c(N3CCCC(C)C3)c2cc1OC (stereo not given) ?
ZTA counter: inactive; Rpn11 block: inactive; NR3A LBD binder: 15; dFosB activator: inactive; EBNA-1 inh: inactive; TPT1 inh: inactive

How did CCOC(=O)Cc1csc(NC(=S)NC(=O)C(C)(C)C)n1 do in these assays?
ZTA counter: inactive; Rpn11 block: inactive; NR3A LBD binder: inactive; dFosB activator: inactive; EBNA-1 inh: inactive; TPT1 inh: inactive

Results for O=C(O)C1=CC(=C(c2ccc(O)c(C(=O)O)c2)c2ccc(O)c(C(=O)O)c2)C=CC1=O ?
ZTA counter: 111; EBNA-1 inh: 93; TPT1 inh: 101

Results for O=C(Nc1ccc(Nc2ccccc2)cc1)c1ccc(Br)cc1 ?
ZTA counter: inactive; Rpn11 block: inactive; NR3A LBD binder: 36.3; dFosB activator: inactive; EBNA-1 inh: inactive; TPT1 inh: inactive

Results for O=c1ccc2cc3c([nH]c4ccc(Br)cc43)oc-2c1O ?
ZTA counter: inactive; Rpn11 block: 46; dFosB activator: inactive; EBNA-1 inh: inactive; TPT1 inh: inactive

Results for Nc1c(C(=O)NCc2ccccc2)c2nc3ccccc3nc2n1CCCN1CCOCC1 ?
ZTA counter: inactive; Rpn11 block: inactive; NR3A LBD binder: inactive; dFosB activator: inconclusive; EBNA-1 inh: inactive; TPT1 inh: inactive

What do the screens show for `Cc1cs/c(=N\N=C2CCCCC2)n1Cc1ccco1`?
ZTA counter: inactive; Rpn11 block: inactive; NR3A LBD binder: inactive; dFosB activator: inactive; EBNA-1 inh: inactive; TPT1 inh: inactive

What do the screens show for `COc1cc(-c2cc3nc(NCc4cccc(Cl)c4)ccn3n2)cc(OC)c1OC`?
Rpn11 block: inactive

How did Cc1ccc(-c2cc(C(=O)N/N=C/C=C/c3ccccc3)n[nH]2)s1 do in these assays?
ZTA counter: inactive; Rpn11 block: inactive; NR3A LBD binder: 19; dFosB activator: inconclusive; EBNA-1 inh: inactive; TPT1 inh: inactive

What do the screens show for `O=[N+]([O-])c1ccc(N=Nc2c(Cl)cc(O)cc2Cl)cc1`?
ZTA counter: inactive; Rpn11 block: inactive; NR3A LBD binder: 17.6; dFosB activator: inactive; EBNA-1 inh: inactive; TPT1 inh: inactive

What do the screens show for `O=C(Cn1c(-c2ccccc2)noc1=O)NCc1ccccc1`?
ZTA counter: inactive; Rpn11 block: inactive; NR3A LBD binder: 13; dFosB activator: inactive; EBNA-1 inh: inactive; TPT1 inh: inactive

What do the screens show for `CC(=O)N1CCN(C(=O)c2cccc(S(=O)(=O)N3CCN(c4ccccc4)CC3)c2)CC1`?
ZTA counter: inactive; Rpn11 block: inactive; NR3A LBD binder: inactive; dFosB activator: inactive

What do the screens show for `COc1cc(C(=O)NCc2nnc(SCC(=O)NCCc3ccccc3)o2)cc(OC)c1OC`?
ZTA counter: inactive; Rpn11 block: inactive; NR3A LBD binder: inactive; dFosB activator: inactive; EBNA-1 inh: inactive; TPT1 inh: inactive

Results for CC1(C)Cc2c(c(N3CCOCC3)nc3sc(C(=O)Nc4ccc(Cl)cc4)c(N)c23)CO1 ?
ZTA counter: inactive; Rpn11 block: inactive; NR3A LBD binder: inactive; dFosB activator: inactive; EBNA-1 inh: inactive; TPT1 inh: inactive

Results for Cc1[nH]c2ccccc2c1/C=N/NC(=O)c1cc(-c2ccccc2)n[nH]1 ?
ZTA counter: inactive; Rpn11 block: inactive; NR3A LBD binder: 19; dFosB activator: inactive; EBNA-1 inh: inactive; TPT1 inh: inactive

Results for CCN(CC)S(=O)(=O)c1ccc(NC(=O)CO/N=C(\N)c2ccccc2)cc1 ?
ZTA counter: inactive; Rpn11 block: inactive; NR3A LBD binder: inactive; dFosB activator: inactive; EBNA-1 inh: inactive; TPT1 inh: inactive
